In experiment [1] the test system is Plasmodium falciparum Sir2 (PF13_0152, Sir2A). Description: Plasmodium falciparum Sir2A binding compounds – biochemical, small-molecule microarray, 635 nm fluorescence, primary screen (AID 1098).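 Note: score merges spot fluorescence intensity with its signal-to-noise ratio.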 As to conditions: fluorescence 635 nm, higher = more signal.
Experiment [2] can be described thus: probe aDKK1 binding to arrayed compounds – biochemical, biotinylated probe, 635/667 nm fluorescence, primary screen (AID 1099).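 Note: score merges 667nm spot fluorescence with signal to noise across triplicate slides; reference of the scale not given here.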 The following applies: small-molecule microarray, higher = more signal.
Experiment [3] can be described thus: probe aCHRDL2 binding to arrayed compounds – biochemical, biotinylated probe, 635/667 nm fluorescence, primary screen (AID 1100). As to conditions: small-molecule microarray, higher = more signal.
A short description of experiment [4]: change in splice reporter luminescence, either direction, cell-based, HEK293, spliceosome inhibition project, primary screen (AID 1101).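 Note: HEK293 cells carrying a splicing-competent luciferase reporter gene; test concentration not given here.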 The following applies: HEK293 splicing luciferase reporter, 24 h, higher = more signal, called active from +8 up or from −8 down. In general terms: In a reporter assay the amount or activity of a reporter protein is the signal.

Experiment [5] deals with Fibroblast growth factor 10 (Homo sapiens) (UniProt O15520). Kind of experiment: compounds binding fibroblast growth factor 10 – biochemical, small-molecule microarray, 635 nm fluorescence, primary screen (AID 1102). The following applies: FGF10 binding, fluorescence 635 nm, higher = more signal.
Chain of Fibroblast growth factor 10 (Homo sapiens) (O15520 whole entry, looked up): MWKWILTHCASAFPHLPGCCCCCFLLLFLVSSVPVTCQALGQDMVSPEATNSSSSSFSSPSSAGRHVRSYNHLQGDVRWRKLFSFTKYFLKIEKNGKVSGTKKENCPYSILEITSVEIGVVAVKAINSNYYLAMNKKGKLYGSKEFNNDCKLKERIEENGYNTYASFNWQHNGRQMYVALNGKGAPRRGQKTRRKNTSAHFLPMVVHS
Experiment [6] relates to glycogen synthase kinase-3 (GSK3A per assay name; protocol says GSK3B). Kind of experiment: compounds binding glycogen synthase kinase-3 – biochemical, small-molecule microarray, 635 nm fluorescence, GSK3A, primary screen (AID 1103). Note: the record names both GSK3A and GSK3B. As to conditions: fluorescence 635 nm, higher = more signal.
Experiment [7] concerns the target Epidermal growth factor receptor (Homo sapiens) (UniProt P00533). Description: compounds binding epidermal growth factor receptor – biochemical, small-molecule microarray, 635 nm fluorescence, primary screen (AID 1104).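 Note: score merges 667 nm emission intensity with spot signal to noise over triplicate slides.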 The following applies: EGFR binding, higher = more signal.
Experiment [8] addresses Follistatin-related protein 3 (Homo sapiens) (UniProt O95633). Description: compounds binding follistatin-related protein 3 – biochemical, small-molecule microarray, 635 nm fluorescence, primary screen (AID 1105).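 Note: score merges emission near 667 nm and signal to noise per printed spot across three slides.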 The following applies: FSTL3 binding, higher = more signal.
Experiment [9] has as its target Dickkopf-related protein 1 (Homo sapiens) (UniProt O94907). Kind of experiment: small molecules binding DKK1 protein – biochemical, small-molecule microarray, 635 nm fluorescence scan, primary screen (AID 1106).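 Note: score merges emission near 667 nm with signal to noise over three replicate slides.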 The following applies: higher = more signal.
In experiment [10] the test system is Inhibin beta A chain (activin A). Description: small molecules binding activin A – biochemical, small-molecule microarray, 635 nm fluorescence scan, primary screen (AID 1107).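 Note: mouse activin A protein probed at 4.33 µg/mL on printed slides; score merges bound-protein fluorescence near 667 nm with spot signal-to-noise.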 As to conditions: INHBA, higher = more signal.

From PubChem BioAssay come the findings set out here.

SMILES strings stand for the structures. Calls of active or inactive are those of the source.

Chain of Follistatin-related protein 3 (Homo sapiens) (O95633 whole entry, looked up): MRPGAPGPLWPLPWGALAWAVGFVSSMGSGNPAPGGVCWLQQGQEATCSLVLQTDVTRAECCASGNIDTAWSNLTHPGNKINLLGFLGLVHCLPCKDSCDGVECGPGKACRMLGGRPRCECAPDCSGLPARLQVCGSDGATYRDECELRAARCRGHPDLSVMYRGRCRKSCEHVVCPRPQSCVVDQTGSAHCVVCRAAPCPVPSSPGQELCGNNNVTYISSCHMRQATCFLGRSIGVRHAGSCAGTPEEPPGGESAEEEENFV
Chain of Epidermal growth factor receptor (Homo sapiens) (P00533 whole entry, looked up): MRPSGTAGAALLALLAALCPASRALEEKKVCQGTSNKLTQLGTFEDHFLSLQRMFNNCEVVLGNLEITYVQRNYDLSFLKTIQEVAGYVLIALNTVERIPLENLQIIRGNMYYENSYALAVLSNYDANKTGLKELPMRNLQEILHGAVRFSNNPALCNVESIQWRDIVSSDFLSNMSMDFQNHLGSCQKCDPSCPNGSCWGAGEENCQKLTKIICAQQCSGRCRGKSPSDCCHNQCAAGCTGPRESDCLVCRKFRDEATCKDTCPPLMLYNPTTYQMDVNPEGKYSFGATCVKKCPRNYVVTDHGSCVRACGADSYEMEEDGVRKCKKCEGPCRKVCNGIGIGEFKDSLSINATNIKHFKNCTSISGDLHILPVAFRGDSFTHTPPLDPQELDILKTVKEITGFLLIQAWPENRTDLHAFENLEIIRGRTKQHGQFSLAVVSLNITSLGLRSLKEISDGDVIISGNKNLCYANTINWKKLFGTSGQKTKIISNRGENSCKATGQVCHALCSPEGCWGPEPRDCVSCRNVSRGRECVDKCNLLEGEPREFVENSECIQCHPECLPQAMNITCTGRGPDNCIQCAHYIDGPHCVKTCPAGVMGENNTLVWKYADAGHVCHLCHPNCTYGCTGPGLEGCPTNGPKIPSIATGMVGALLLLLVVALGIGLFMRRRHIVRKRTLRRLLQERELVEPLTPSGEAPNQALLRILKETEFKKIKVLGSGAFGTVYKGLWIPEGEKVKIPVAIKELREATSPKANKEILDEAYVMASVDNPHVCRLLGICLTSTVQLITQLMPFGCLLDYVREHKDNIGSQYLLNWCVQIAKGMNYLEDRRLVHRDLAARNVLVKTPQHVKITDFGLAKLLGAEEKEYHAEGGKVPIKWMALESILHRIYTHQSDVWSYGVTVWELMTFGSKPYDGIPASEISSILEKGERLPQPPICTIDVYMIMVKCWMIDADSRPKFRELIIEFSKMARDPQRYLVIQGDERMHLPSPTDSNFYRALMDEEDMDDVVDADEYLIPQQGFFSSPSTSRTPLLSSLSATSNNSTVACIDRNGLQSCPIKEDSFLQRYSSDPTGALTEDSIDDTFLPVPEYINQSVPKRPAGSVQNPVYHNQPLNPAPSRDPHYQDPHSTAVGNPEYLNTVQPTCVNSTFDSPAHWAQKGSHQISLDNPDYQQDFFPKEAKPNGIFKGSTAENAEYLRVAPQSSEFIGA
Chain of Dickkopf-related protein 1 (Homo sapiens) (O94907 whole entry, looked up): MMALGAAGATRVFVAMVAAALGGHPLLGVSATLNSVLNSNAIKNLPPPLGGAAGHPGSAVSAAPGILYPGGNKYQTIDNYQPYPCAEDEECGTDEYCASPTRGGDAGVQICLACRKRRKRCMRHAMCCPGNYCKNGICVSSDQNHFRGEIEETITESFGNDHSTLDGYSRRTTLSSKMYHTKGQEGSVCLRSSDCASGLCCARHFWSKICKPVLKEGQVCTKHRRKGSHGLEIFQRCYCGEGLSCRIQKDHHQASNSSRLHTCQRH

As for `CCCCC(=C=CC[C@@H](O)c1ccc(CO)o1)CCO`, the composite z-score is 0.175 in experiment [1]; -0.119 in experiment [2]; -0.479 in [3]; 0.788 in [5]; 0.621 in experiment [6]; -0.617 in experiment [7]. Moreover, the composite z-score in experiment [8] was -0.0762; in [9], 0.294; in [10], 1.26. Further, the z-score in [4] was 0.37 (inactive).

`COC(=O)C(CC#Cc1ccc2c(c1)[C@]1(C(=O)N2)[C@H](c2ccc(O)cc2)N2[C@H](c3ccccc3)[C@H](c3ccccc3)OC(=O)[C@H]2[C@@H]1C(=O)N1CCN(c2ncccn2)CC1)C(=O)OC`: the composite z-score in experiment [1] was determined as 1.69; in experiment [2], 0.534; in experiment [3], 0.508; in experiment [5], 0.621; in experiment [6], 1.03; in experiment [7] it was 0.116. Moreover, the composite z-score in experiment [8] worked out at 0.655; in [9] it was 0.0879; in [10] it was 0.126. For the same compound, the z-score in experiment [4] is -0.84 (inactive).

As for `C=CC[C@]1(C(N)=O)COC(c2ccc(OCCCO)cc2)=N1`, the composite z-score in experiment [1] is -0.171; in [2] it was -0.145; in [3], 0.381; in [5], 0.577; in [6], -0.557; in experiment [7], 0.0704. In addition, the composite z-score is -0.235 in experiment [8], -0.314 in experiment [9] and 0.927 in [10]. Further, the z-score in experiment [4] is -0.359 (inactive).

On to `O=C1NC(=O)C2C1C=CC(C(O)c1ccc(I)cc1)N2Nc1ccccn1` (stereo not given), for which the composite z-score in [1] was 1.33; in experiment [2], 0.0824; in [3], 0.464; in [5] it was -0.0548; in experiment [6], -0.269; in experiment [7], 0.268. In addition, the composite z-score in [8] is -0.0861; in [9], 0.153; in experiment [10], 1.14. In addition, in experiment [4], the z-score is 1.04 (inactive).

Regarding `COc1ccc(-c2cc3c(c(Cc4ccccc4)n2)[Si](C(C)C)(C(C)C)OC3)cn1`, the composite z-score in [1] is 0.409; in experiment [2] it was 0.0847; in [3], -0.386; in experiment [5] it was -0.156; in experiment [6], -0.949; in [7] it was 0.343. Moreover, the figures for the composite z-score in experiment [8], in [9] and in experiment [10] were -0.139, 0.085 and 0.256, respectively. The z-score in [4] was -0.267 (inactive).

Take `COc1ccc(CCNC(=O)[C@@]2(c3ccc([N+](=O)[O-])cc3)CC(=O)N(CC34CC5CC(CC(C5)C3)C4)[C@@H]2c2ccc(CO)cc2I)cc1`: the composite z-score was 1.01 in experiment [1]; -0.153 in experiment [2]; -0.263 in [3]; 1.15 in experiment [5]; 1.04 in experiment [6]; 0.233 in experiment [7]. In addition, the composite z-score was 0.861 in experiment [8], 0.424 in experiment [9] and -0.444 in experiment [10]. Also, the z-score in experiment [4] was -0.287 (inactive).

Consider `COCCCNC(=O)[C@@]1(Sc2ccc(C)cc2)CC(=O)N(Cc2ccccc2Cl)[C@@H]1c1ccc(CO)cc1`, for which the composite z-score in experiment [1] came to 1.36; in experiment [2], 0.0942; in experiment [3], 0.0166; in experiment [5], 0.977; in [6] it was 0.56; in experiment [7], 0.491. Also, the composite z-score is 1.36 in experiment [8], 0.553 in experiment [9] and 0.595 in experiment [10]. The z-score in [4] was -0.87 (inactive).

On to `C=CCNC(=O)[C@H]1[C@@H]2C(=O)O[C@@H](c3ccccc3)[C@@H](c3ccccc3)N2[C@@H](c2ccc(OCCO)cc2)[C@]12C(=O)Nc1ccc(C#CCC(C(=O)OC)C(=O)OC)cc12`, for which the composite z-score in experiment [1] is 1.25; in experiment [2] it was 0.313; in experiment [3], 0.655; in experiment [5], 1.29; in experiment [6], 1.09; in experiment [7], 0.787. Moreover, the composite z-score in experiment [8] came out at 1.25; in [9], 0.83; in experiment [10], 0.559. Moreover, the z-score in experiment [4] is 0.279 (inactive).

With `CC(=O)NCCCC[C@@H]1NC(=O)[C@H]2C[C@@H](C(=O)NCCCCCNC(=O)CS)[C@@H](c3ccc(O)cc3)N2C1=O`, the composite z-score in [1] is 0.273; in [2], 0.143; in [3], 0.762; in experiment [5] it was 0.157; in [6], -0.252; in experiment [7], -0.578. For the same compound, the composite z-score is -0.84 in [8], -0.186 in experiment [9] and -0.0107 in experiment [10]. The z-score in experiment [4] is -0.372 (inactive).

For the compound `COc1ccc([C@H]2C[C@H]3C(I)=C[C@@H]2C(=O)[C@]32CO2)cc1`, the composite z-score in experiment [1] was 0.802; in experiment [2] it was 0.168; in experiment [3] it was -0.206; in [5] it was 0.66; in [6] it was -0.611; in experiment [7], -0.0989. In addition, the results for the composite z-score in experiment [8], in experiment [9] and in [10] were 0.926, 0.726 and 0.508, respectively. The z-score in experiment [4] is -0.568 (inactive).

For the compound `[N-]=[N+]=Nc1ccccc1C[C@]1(C(=O)NCc2ccccc2)N=C(c2ccc(OCCCO)cc2)O[C@H]1c1ccccc1N=[N+]=[N-]`, the composite z-score in [1] was found to be 1.04; in [2], 0.236; in experiment [3], 0.778; in experiment [5] it was 1.31; in experiment [6], 0.34; in experiment [7] it was 0.291. Moreover, the composite z-score in experiment [8] was 0.646; in [9] it was -0.245; in experiment [10], 1.11. Besides, in experiment [4], the z-score is 0.716 (inactive).

`C[C@H]1C2[C@H](Cc3ccccc3)NC(=O)[C@]23C(=O)NCC(=O)N2CCC[C@H]2C(=O)NC/C=C/CCC/C=C/C3[C@@H]2O[C@]12C` (stereo not given in full): the composite z-score in [1] is 0.38; in experiment [2], -0.398; in experiment [3], -0.269; in experiment [5], -0.568; in experiment [6], -1.26; in [7], -0.681. For the same compound, the composite z-score was -0.618 in experiment [8], -0.233 in experiment [9] and 1.55 in experiment [10]. In addition, in experiment [4], the z-score is -0.0803 (inactive).

With `COc1ccc(C(O)C2C=CC3C(=O)N(C)C(=O)C3N2NC(=O)OC(C)(C)C)c2ccccc12` (stereo not given), the composite z-score came to 1.47 in experiment [1]; 0.578 in [2]; 1.01 in experiment [3]; 1.16 in experiment [5]; 1.27 in [6]; 0.138 in experiment [7]. Further, the composite z-score in experiment [8] was 1.32; in [9] it was -0.557; in [10] it was 0.441. The z-score in experiment [4] is 1.41 (inactive).
